Compound activity deposited in PubChem by Broad Institute.
In the library only some 6.7% were active in any assay of this set; here they are far more common.
Pf Dd2 growth = P. falciparum Dd2 growth inhibitors, primary screen, SYBR Green fluorescence, single dose replicates. activity change, % at 10 µM. 72 h; hits give low values. hit rate 2.3% among 94,000; in the data active means activity change below about -80%; inconclusive means no clear call, values can overlap the other calls
T cruzi growth-1 = T. cruzi intracellular proliferation inhibitors, primary screen, cell-based, beta-gal Tulahuen parasites, NIH3T3 host, luminescence; hit rate 5.9% among 77,000; inhibition, % at 8.34 µM; T. cruzi beta-gal in NIH3T3, GalScreen luminescence, 90 h;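 active means mean inhibition above about 93%, with at least 55% of replicates each passing it, limit read from the data, passing the limit was not always enough; inconclusive means only one of those two conditions holds; inactive means neither condition holds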
C diff HTS = C. difficile growth inhibitors, primary screen, HTS; Clostridium difficile clinical isolate growth, OD600, 24 h; hits give low values; growth activity, negative = inhibition, % at 16 µg/mL (by protocol); hit rate 0.25% among 86,000;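 active means mean growth activity at or below -80% and every replicate also at or below -80%; inconclusive means mean at or below -80% but some replicate above -80%; inactive means mean growth activity above -80%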
T cruzi growth-2 = T. cruzi intracellular proliferation inhibitors, confirmation, cell-based, NIH3T3 host, beta-gal parasite, luminescence, cherry-pick. shares compounds with T cruzi growth-1. hit rate 72% among 5,600. T. cruzi beta-gal in NIH3T3, GalScreen luminescence, 90 h. inhibition, % at 8.35 µM;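 active means mean replicate inhibition above about 95% and at least 55% of replicates individually reaching it, limit read from the data; inconclusive means only one of the two criteria is met; inactive means neither criterion is met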
T cruzi growth-3 = inhibitors of intracellular T. cruzi replication, confirmation, NIH3T3 host cells, beta-gal parasites, cherry-pick, set 2. shares compounds with T cruzi growth-1. T. cruzi beta-gal in NIH3T3, GalScreen luminescence, 90 h. inhibition, % at 2.09 µM. hit rate 21% among 5,600. AID 651740, 2012;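 active means mean inhibition above about 95%, with at least 55% of replicates also reaching it, limit read from the data; inconclusive means meets just one of the two conditions; inactive means meets neither condition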
3T3 cytotox = cytotoxicity in mouse NIH/3T3 fibroblasts, confirmation, cytotoxicity control for T. cruzi proliferation inhibitor project, cell-based, cherry-pick, single point; shares compounds with T cruzi growth-1; NIH/3T3 viability, CellTiter-Glo ATP luminescence, 90 h; cytotoxicity (signal decrease), % at 8.35 µM; hit rate 14% among 5,600; AID 651742, 2012;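 active means mean signal decrease across replicates above about 35% based on untreated-well scatter, with enough replicates individually passing, limit read from the data; inconclusive means no rule stated though some were filed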
3T3 cytotox 2 = NIH/3T3 fibroblast cytotoxicity, confirmation, cytotoxicity control, cell-based, cherry-pick, single point, set 2; inhibition, % at 24.9 µM; shares compounds with T cruzi growth-1; hit rate 56% among 5,600; AID 651744, 2012; NIH/3T3 viability, CellTiter-Glo ATP luminescence, 90 h;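 active means mean loss of cell viability signal at or above a set limit, and enough replicates individually reaching it; inconclusive means meets only the mean limit or only the replicate share; inactive means meets neither condition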
Numbers stand for hits.

C[C@@H]1CN([C@@H](C)CO)C(=O)c2cc(NC(=O)Nc3ccccc3)ccc2O[C@@H](C)CCCCO[C@@H]1CN(C)C(=O)Cc1ccccc1 was read as Pf Dd2 growth inactive and T cruzi growth-1 inactive.
`C[C@@H]1CCCCO[C@@H](CN(C)CC2CC2)[C@@H](C)CN([C@H](C)CO)C(=O)c2cc(NC(=O)Nc3ccc(C(F)(F)F)cc3)ccc2O1` gave Pf Dd2 growth inactive, T cruzi growth-1 98, C diff HTS inactive, T cruzi growth-2 99, T cruzi growth-3 107, 3T3 cytotox inactive and 3T3 cytotox 2 101.
COc1ccc(CN(C)C[C@@H]2OCCCC[C@@H](C)Oc3ccc(NC(=O)Nc4cccc5ccccc45)cc3C(=O)N([C@H](C)CO)C[C@@H]2C)cc1 was read as Pf Dd2 growth inactive, T cruzi growth-1 inactive and C diff HTS inactive.
For C[C@H](CO)N1C[C@H](C)[C@@H](CN(C)S(=O)(=O)c2ccc(F)cc2)OCCCC[C@H](C)Oc2ccc(NS(=O)(=O)c3ccc(F)cc3)cc2C1=O the results were Pf Dd2 growth inactive, T cruzi growth-1 98, C diff HTS inactive, T cruzi growth-2 96, T cruzi growth-3 inactive, 3T3 cytotox 66 and 3T3 cytotox 2 59.
CO[C@H]1CN(C)C(=O)c2cc(NC(=O)NC(C)C)ccc2OC[C@H](C)N(C(=O)CC2CC2)C[C@H]1C was read as Pf Dd2 growth inactive and T cruzi growth-1 inactive.
Screening CNC[C@H]1Oc2cc(-c3ccncc3)ccc2S(=O)(=O)N([C@@H](C)CO)C[C@H]1C returned Pf Dd2 growth inactive, T cruzi growth-1 inactive and C diff HTS inactive.
Screening C[C@@H]1CN([C@@H](C)CO)C(=O)c2cc(C#Cc3ccccc3F)cnc2O[C@H]1CN(C)S(=O)(=O)c1ccccc1F returned Pf Dd2 growth inactive, T cruzi growth-1 107.7, C diff HTS inactive, T cruzi growth-2 115.2, T cruzi growth-3 105.5, 3T3 cytotox inactive and 3T3 cytotox 2 68.0.
For O=C(Cc1ccccc1)N1CC[C@@H]2[C@H](CO)Nc3ccc(C#Cc4ccccc4)cc3[C@@H]21 the results were Pf Dd2 growth inactive, T cruzi growth-1 inactive and C diff HTS inactive.
For C[C@H]1CCCCO[C@@H](CN(C)C(=O)NC2CCCCC2)[C@@H](C)CN([C@@H](C)CO)C(=O)c2cc(NC(=O)Nc3ccc(C(F)(F)F)cc3)ccc2O1 the results were Pf Dd2 growth inactive, T cruzi growth-1 inactive and C diff HTS inactive.
CN(C)C(=O)c1cccc(-c2ccc3c(c2)[C@@H]2[C@@H](CCN2S(=O)(=O)c2ccccc2)[C@@H](CO)N3)c1 was read as Pf Dd2 growth inactive, T cruzi growth-1 108.1, C diff HTS inactive, T cruzi growth-2 103.5, T cruzi growth-3 inconclusive, 3T3 cytotox inactive and 3T3 cytotox 2 inactive.
O=S(=O)(c1ccc(F)cc1)N1CC[C@H]2[C@H](CO)Nc3ccc(-c4ccccc4F)cc3[C@H]21 was read as Pf Dd2 growth inactive, T cruzi growth-1 inactive and C diff HTS inactive.
For C[C@@H]1CN([C@@H](C)CO)C(=O)c2cc(/C=C/c3ccccc3)cnc2O[C@@H]1CN(C)C(=O)c1ccc2c(c1)OCO2 the results were Pf Dd2 growth inactive and C diff HTS inactive.
Screening CN1C(=O)c2cc(NC(=O)c3ccc(F)cc3)ccc2OC[C@H]2O[C@@H](CC(=O)NCC3CCCCC3)CC[C@@H]21 returned Pf Dd2 growth inactive, T cruzi growth-1 inactive and C diff HTS inactive.
`C[C@H]1CN([C@@H](C)CO)C(=O)c2cccc(NC(=O)Nc3ccccc3)c2O[C@@H]1CN(C)CC1CCCCC1` gave Pf Dd2 growth inactive, T cruzi growth-1 inactive and C diff HTS inactive.
`CN1c2ccc(Br)cc2[C@@H]2[C@@H](CCN2S(=O)(=O)c2cccc(F)c2)[C@H]1CO` gave Pf Dd2 growth inactive, T cruzi growth-1 inconclusive, C diff HTS inactive, T cruzi growth-2 106, T cruzi growth-3 inactive, 3T3 cytotox inactive and 3T3 cytotox 2 35.
